Screening data deposited in PubChem by National Center for Advancing Translational Sciences (NCATS).
nsP2pro primary: blocks chikungunya virus nsP2 protease peptide cleavage. Q8JUX6. FRET peptide cleavage, nsP2pro, fluorescence 1 h. Potency, µM (top dose mostly 24.9 µM), inactives show top-dose activity change, negative = inhibition, hits mostly inhibitors. 31,000 compounds, 1.1% hits. AID 1964107; note: nearly all actives have a fitted effect of over 60% in size
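Enzyme 150 nM, substrate 2.5 uM (both final); Tris-HCl 10 mM pH 8.0 + 0.01% Tween 20; cpd up to 25 uM, 7 pts; 15 min preinc., 1 h RT; fluorescence ex 525/em 598.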
nsP2 cell sec: inhibits CHIKV nsP2 protease in cells; shares compounds with nsP2pro primary; cell-based CHIKV nsP2 protease reporter assay; Potency, µM (doses to about 51.1 µM), for inactives: at the top dose activity change, negative = inhibition, usual class: inhibitors; 450 compounds, 10% hits; AID 1964100; note: nearly all actives have a fitted effect of over 70% in size
CHIKV NSP2 FL: selectivity test for CHIKV nsP2 protease inhibitors: full-length NSP2. Potency, µM (doses to about 50.7 µM), inactives show at the top dose activity change, negative = inhibition, usual class: inhibitors. shares compounds with nsP2pro primary. 410 compounds, 39% hits. Full-length CHIKV NSP2 protease enzymatic counterscreen; note: nearly all actives have a fitted effect of over 65% in size
Furin counter: inhibits human furin in a CHIKV nsP2 protease selectivity counterscreen. shares compounds with nsP2pro primary. Recombinant human furin enzymatic counterscreen, fluorogenic substrate. Potency, µM (series often up to 50.6 µM), without a hit: at the highest dose activity change, negative = inhibition, usual class: inhibitors. 410 compounds, 6% hits. AID 1964102
NS23 peptide cs: selectivity test for CHIKV nsP2 protease inhibitors: endogenous NS2/3 peptide; shares compounds with nsP2pro primary; Purified CHIKV nsP2 protease, endogenous NS2/3 peptide cleavage; Potency, µM (doses to about 51 µM), for inactives: at the highest dose activity change, negative = inhibition, actives largely listed as inhibitors; 410 compounds, 34% hits; AID 1964103; note: nearly all actives have a fitted effect of over 55% in size
Papain cs: papain protease inhibition, counterscreen for nsP2pro inhibitors | shares compounds with nsP2pro primary | purified papain protease activity, enzymatic inhibition | 410 compounds, 5% hits | AID 1964104 | Potency, µM (series often up to 51 µM), inactives show at the highest dose activity change, negative = inhibition, actives largely listed as inhibitors
nsP2pro confirm: CHIKV nsP2 protease inhibition, confirmatory qHTS; shares compounds with nsP2pro primary; CHIKV nsP2 protease enzymatic activity, qHTS; Potency, µM (titrated, usually from 25.5 µM), inactives show at the top dose activity change, negative = inhibition, actives largely listed as inhibitors; 410 compounds, 43% hits; note: nearly all actives have a fitted effect of over 75% in size
HCV NS3 4A cs: HCV NS3/4A protease inhibition, counterscreen; shares compounds with nsP2pro primary; HCV NS3/4A protease biochemical counterscreen; Potency, µM (top dose mostly 50.9 µM), hits mostly inhibitors; 410 compounds, 20% hits; AID 1964106; note: nearly all actives have a fitted effect of over 55% in size
* hit, by the source's call; i = inactive; ? = inconclusive; ! = not active in a repeat; [ ] = dose if it differs, or a comment. This excerpt belongs to a sample that is enriched for hits. Calls come from the whole dose curve. % is set by controls: 0 for no effect and ±100 for the full control effect; potency is the fitted concentration of half-maximal effect.

SMILES | nsP2pro primary | others
CN(CC(=O)O)/C(N)=N/P(=O)(O)O | 10%
COc1cc(-c2nc(Nc3ccc(F)c(F)c3)c3ccccc3n2)ccn1 | 2%
Cc1ccccc1C(=O)N1CCc2cc(-n3cc(NC(=O)Cc4ccccc4)cn3)ccc21 | -7%
O=C1Nc2ccccc2CN(CC2CCCCC2)C12CCNC2 (centres undefined) | 7%
COc1ccc(N2CCN(C(=O)c3cc4ccc5cccnc5c4[nH]3)CC2)cc1 | -9%
CCN(CC)CCN1C(=O)CN=C(c2ccccn2)c2cc(Cl)ccc21 | 22%[125 µM]
COc1ccc(Nc2ccc3c(n2)CN(Cc2ccccc2F)C(=O)CO3)cc1 | -2%[39.2 µM]
CC(O)c1cc2n(n1)CCN(S(=O)(=O)c1ccc3c(c1)NC(=O)CO3)C2 (centres undefined) | 2%
Cc1c(Cc2ccc3ccccc3n2)c2cc(F)ccc2n1CC(=O)O | ? | nsP2 cell sec=-3%;CHIKV NSP2 FL=45%;Furin counter=-8%;NS23 peptide cs=i;Papain cs=-18%;nsP2pro confirm=?;HCV NS3 4A cs=i
Cc1cc(C)n2ncc(C(=O)Nc3ccncc3)c2n1 | 0%
CCCCOc1ccc(C(=O)N2CCN(CCc3ccncc3)CC2)cc1 | ? | nsP2 cell sec=24%
C=C1C(=O)OC2/C=C(/C)C3=CC(=O)C(C)(CC(OC(=O)/C(C)=C/COC(C)=O)C12)O3 (centres undefined) | -6%[10 µM]
CCOc1cc(S(=O)(=O)n2ccnc2C(C)C)ccc1Cl | 8.9µM* | nsP2 cell sec=-2%;CHIKV NSP2 FL=16µM*;Furin counter=-5%;NS23 peptide cs=?;Papain cs=-6%;nsP2pro confirm=?;HCV NS3 4A cs=9.2µM*
CCc1ccc(CN2CCc3nc(N4CCN(CC)CC4)ncc3C2)cc1 | 23%
O[C@@H]1C[C@@H](c2nc(Cc3ccc(F)cc3Cl)no2)N(Cc2ccco2)C1 | 4%[39.2 µM]
C/C=C/c1ccc(O)c(OC)c1 | ? | nsP2 cell sec=-5%;CHIKV NSP2 FL=18µM*;Furin counter=-11%;NS23 peptide cs=?;Papain cs=-6%;nsP2pro confirm=5µM*;HCV NS3 4A cs=?
O=C(NCc1cccnc1)C1CN(S(=O)(=O)C2CC2)CC12CCCCC2 (centres undefined) | i
CCOc1ccccc1CN1CCC2(Cc3ccccc3CNC2=O)C1 (centres undefined) | -3%
C=C1C(OC(C)=O)CCC2(C)CC3(OC)OC(=O)C(C)=C3CC12 (centres undefined) | 14%
O=C(c1ccc2ccccc2n1)N1CCC(n2cc(-c3nc(-c4ccccc4)no3)nn2)C1 (centres undefined) | i
O=S(=O)(Nc1ccc2ccccc2c1)c1ccc(NCc2cccc(Cl)c2O)cc1 | 4%
O=C(NCc1ccccc1)c1cc2sccc2n1Cc1ccc(F)cc1 | 7%
CCOc1ccc(C(=O)N2c3ccccc3CC2c2nc(CCOC)no2)cc1 (centres undefined) | -5%
Cc1c(C(=O)NCc2cccc(F)c2)oc2c1-c1[nH]ncc1CC2 | -32%
Cc1cccc(C(=O)Nc2ccc(N3CCC(CCN4CCOCC4)CC3)c(C(=O)O)c2)c1 | 4.5µM*! | nsP2 cell sec=9%;CHIKV NSP2 FL=-10%;Furin counter=3%;NS23 peptide cs=-3%;Papain cs=-3%;nsP2pro confirm=22%;HCV NS3 4A cs=?
CC1CCc2c(cc(Br)c(F)c2Br)N1C=O (centres undefined) | ? | nsP2 cell sec=-27%;CHIKV NSP2 FL=?;Furin counter=3%;NS23 peptide cs=?;Papain cs=-9%;nsP2pro confirm=?;HCV NS3 4A cs=?
Nc1ccccc1OC1=NS(=O)(=O)c2ccccc21 | 10µM* | nsP2 cell sec=7%;CHIKV NSP2 FL=?;Furin counter=-5%;NS23 peptide cs=-11%;Papain cs=-5%;nsP2pro confirm=-6%;HCV NS3 4A cs=i
O=C(c1ccccc1C(F)(F)F)N1CCc2nc3cc[nH]n3c(=O)c2C1 | i
Cc1cc(C)nc(NC(=S)N2CCN(c3cc(Cl)c(Cl)c(Cl)c3)CC2)c1 | -2%
COc1ccc(S(=O)(=O)N2C[C@@H]3C[C@H](C2)c2ccc(NS(=O)(=O)c4cccc(F)c4)c(=O)n2C3)cc1 | 24%
